Source: PubChem BioAssay (NCATS)
Inconclusive results are not listed. Entries that show only a call come without a potency. The source made the active and inactive calls. Calls come from the whole dose curve; as a rule, active = well fitted inhibition curve with a large enough effect; inconclusive = small, poorly fitted or top-dose-only effect; inactive = no such curve, though single readings can be large or run the other way.

Test: HTS Assay for Allosteric Antagonists of the Human D2 Dopamine Receptor: Hit Validation in HTRF (AID 624455);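 note: stable D1 dopamine receptor cell line scored for blocking the D1 response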
Settings: Cells stably expressing D1 dopamine receptor, inhibition mode; series mostly up to 46.1 µM
Excerpt: Dopamine receptors (DARs) are involved in the etiology and/or therapy of a number of neuropsychiatric and endocrine disorders. For instance, all receptor-based antiparkinsonian drugs work via stimulating the D2 DAR subtype whereas all FDA-approved antipsychotic agents are antagonists of this receptor. […] There are three different types of allosteric modulators that we are seeking, two of which will stimulate or augment receptor signaling, allosteric agonists and potentiators, while the third, allosteric antagonists, will attenuate receptor signaling. The present primary screening assay measures compound antagonism after an EC80 addition of dopamine by tracking calcium flux in a […], inducible Hek293 Trex D2 cell line. This assay measures activity of the hits in the D1 HTRF assay.
NIH Chemical Genomics Center [NCGC]
NIH Molecular Libraries Probe Centers Network [MLPCN]
Assay Submitter (PI): David Sibley
Cells stably expressing the D1 dopamine receptor will be run in an HTRF assay and compounds will be examined for the ability to inhibit the D1 mediated response.
Potency is the fitted concentration of half-maximal effect.

SMILES	Potency
Oc1ccccc1O	inactive
CNC(=O)[C@H]1O[C@@H](n2cnc3c(NCc4cccc(I)c4)ncnc32)[C@H](O)[C@@H]1O	inactive
O=C(c1ccc(Cl)cc1)N1CCN(c2ccc([N+](=O)[O-])c3ncccc23)CC1	inactive
C[N+]1(C)CCC(OC(=O)C(c2ccccc2)c2ccccc2)CC1	inactive
N=c1ccn2c(n1)O[C@H]1[C@H](O)[C@@H](CO)O[C@H]12	inactive
N#C/C(=C\c1ccc(O)c(O)c1)C(=O)NCCCc1ccccc1	inactive
CC1CN(S(=O)(=O)c2cccc3cnccc23)CCN1 (stereo not given)	inactive
C=C[C@H]1CN2CC[C@@H]1C[C@@H]2[C@@H](O)c1ccnc2ccc(OC)cc12	inactive
Cc1ccc(O)c(N=Nc2ccccc2)n1	inactive
C[C@@H](CN1CCC(Cc2ccccc2)CC1)[C@@H](O)c1ccc(O)cc1	inactive
CN(C)c1ccc(/C=C2\C(=O)Nc3ccccc32)cc1	inactive
CCCn1c(=O)c2[nH]c(-c3ccc(OCC(=O)NCCN)cc3)nc2n(CCC)c1=O	inactive
O=C(O)[C@@H]1C[C@@H](C(=O)O)N1	inactive
CN(C)c1nc2c(Br)c(Br)c(Br)c(Br)c2[nH]1	inactive
Brc1c(Br)c(Br)c2n[nH]nc2c1Br	inactive
NS(=O)(=O)C#Cc1ccccc1	inactive
CC(C)(C=O)Cc1cc(C(C)(C)C)c(O)c(C(C)(C)C)c1	inactive
C=CC(C)=C[C@@]1(C)SC(=O)C(C)=C1O	inactive
O=S(=O)(c1cccc2c(I)cccc12)N1CCCNCC1	inactive
CO/N=C(\C(=O)N[C@@H]1C(=O)N2C(C(=O)O)=C(COC(C)=O)CS[C@H]12)c1csc(N)n1	inactive

SMILES	Potency
NC(N)=NC(=O)c1nc(Cl)c(N2CCCCCC2)nc1N	inactive
Cc1ccc(S(=O)(=O)/C=C/C#N)cc1	inactive
O=C1NC(=O)/C(=C/c2ccc3nccnc3c2)S1	inactive
N[C@@H](CC(=O)O)C(=O)O	inactive
CC(C)ON([C@@H](C(=O)NO)C(C)C)S(=O)(=O)c1ccc(-c2ccccc2)cc1	inactive
Cc1ccc(C(=O)O[C@H](C(=O)O)[C@@H](OC(=O)c2ccc(C)cc2)C(=O)O)cc1 (tested in a mixture with another compound)	inactive
NC(=S)NCCC[C@H](N)C(=O)O	inactive
CC[C@@H](C)[C@H]1O[C@]2(CC[C@H]1C)C[C@@H]1C[C@@H](CC=C(C)[C@@H](O[C@H]3C[C@H](OC)[C@@H](O[C@H]4C[C@H](OC)[C@@H](O)[C@H](C)O4)[C@H](C)O3)[C@@H](C)C=CC=C3CO[C@@H]4[C@H](O)C(C)=C[C@@H](C(=O)O1)[C@]34O)O2	inactive
CCCCCC(O)c1cccc(OCc2ccc3ccccc3n2)c1 (stereo not given)	inactive
OCC1O[C@H]([S-])[C@H](O)[C@@H](O)[C@@H]1O.[Au+] (stereo not given in full)	inactive
CN1C2CC(OC(=O)[C@H](CO)c3ccccc3)CC1C1OC12 (stereo not given in full)	inactive
CCCCCCCCCCCCCCCC(=O)OC(CC(=O)O)C[N+](C)(C)C (stereo not given)	inactive
CCCCCCCCCCCCCCCCCC(=O)OC(CC(=O)O)C[N+](C)(C)C (stereo not given)	inactive
C=CC(N)CCC(=O)O (stereo not given)	inactive
CNC(=O)[C@H]1O[C@@H](n2cnc3c(NCc4ccc(N)cc4)ncnc32)[C@H](O)[C@@H]1O	inactive
CCNC(=O)[C@H]1O[C@@H](n2cnc3c(N)nc(NCCc4ccc(CCC(=O)O)cc4)nc32)[C@H](O)[C@@H]1O	5.17 µM (active)
CN1CCc2cc(NC(=O)Nc3cccnc3)ccc21	inactive
CN(C)CCCO[C@@H]1[C@H]2OC(C)(C)O[C@H]2O[C@@H]1[C@H](O)CO	inactive
O=C(CCCCCN1CCN(c2ccccc2-c2ccccc2)CC1)NC1CCCc2ccccc21 (stereo not given)	inactive
CCCCCCCCCCCCCCCC(=O)NCC(COP(=O)([O-])OCC[N+](C)(C)C)OCC (stereo not given)	inactive
